Reference: PubChem BioAssay (NCI)
The panel holds about 83,000 compounds, 20% with a hit somewhere; the sample as a whole holds those more often.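 48-hour exposure, single concentration, 96-well plates; percent growth endpoint where 0 means no net growth. Active: below 10.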 A number with no mark means an inactive call. Calls of active or inactive are those of the source.

Assays:
Assay in all cases: NCI-60 one-dose screen, 48 h (100 = growth as untreated, 0 = no growth, -100 = all killed)
Details in all cases: 10 µM unless noted
NCI-H23 lung = system: NCI-H23 lung
NCI-H226 lung = system: NCI-H226 lung
NCI-H322M lung = system: NCI-H322M lung
HOP-62 NSCLC = system: HOP-62 NSCLC
NCI-H460 lung = system: NCI-H460 lung
HOP-92 NSCLC = system: HOP-92 NSCLC
COLO 205 colon = system: COLO 205 colon
DU-145 prostate = system: DU-145 prostate
K-562 leukemia = system: K-562 leukemia
MALME-3M melanoma = system: MALME-3M melanoma
MDA-MB-231 breast = system: MDA-MB-231 breast
RXF 393 renal = system: RXF 393 renal
SF-268 CNS = system: SF-268 CNS
SF-539 CNS = system: SF-539 CNS
UACC-257 melanoma = system: UACC-257 melanoma
A549/ATCC NSCLC = system: A549/ATCC NSCLC
786-0 renal = system: 786-0 renal
SF-295 CNS = system: SF-295 CNS
M14 melanoma = system: M14 melanoma
NCI-H522 lung = system: NCI-H522 lung

Structure (SMILES) | growth (NCI-H23 lung) | growth (NCI-H226 lung) | growth (NCI-H322M lung) | growth (HOP-62 NSCLC) | growth (NCI-H460 lung) | growth (HOP-92 NSCLC) | growth (COLO 205 colon) | growth (DU-145 prostate) | growth (K-562 leukemia) | growth (MALME-3M melanoma) | growth (MDA-MB-231 breast) | growth (RXF 393 renal) | growth (SF-268 CNS) | growth (SF-539 CNS) | growth (UACC-257 melanoma) | growth (A549/ATCC NSCLC) | growth (786-0 renal) | growth (SF-295 CNS) | growth (M14 melanoma) | growth (NCI-H522 lung)
O=[N+]([O-])c1cc(-c2ccccc2)c(O)c([N+](=O)[O-])c1 | 83.7% | 82.5% | 126% | 92.5% | 65.9% | 3.74% (active) | 106% | 107% | 68.9% | 120% | 71.3% | 99.1% | 79% | 84.7% | 94.9% | – | – | – | – | –
C[n+]1ccccc1C[n+]1ccccc1 | 106% | 108% | 128% | 100% | 115% | 101% | 114% | 114% | 87.8% | 118% | 122% | 115% | 96.8% | 106% | 112% | 107% | 108% | 114% | – | –
N#CC(=C1SCS1)[N+](=O)[O-] | 43.9% | 75.3% | 70.7% | 41.7% | -6.65% (active) | 63% | -21.5% (active) | 2.38% (active) | 28.4% | 21.4% | 16% | 12.2% | 34.9% | 11.5% | 35.3% | 20.9% | 21.8% | 35.9% | -1.46% (active) | –
O=C(CBr)c1ccc(OC(=O)c2ccccc2)cc1 | 101% | 113% | 134% | 99.9% | 104% | 88% | 109% | 114% | 89% | 125% | 107% | 119% | 102% | 102% | 87.9% | 100% | – | 112% | – | –
CN(C)c1ccc(/C=C/c2cc[n+](C)c(/C=C/c3ccc(N(C)C)cc3)c2)cc1 | 10.5% | 34.1% | -9.9% (active) | 19.3% | 10.6% | – | -68.7% (active) | 23% | 4.82% (active) | 1.82% (active) | 8.47% (active) | 28.3% | 24.2% | 27.1% | -18.8% (active) | 14.5% | 22.6% | -3.21% (active) | – | -20.2% (active)
S=c1[nH]c2cc(Cl)ccc2s1 | 105% | 91.4% | 94.4% | 98.1% | 118% | 68.4% | 92.9% | 104% | 111% | 102% | 99.9% | 121% | 94.2% | 100% | 108% | 108% | 107% | 103% | 108% | –
Oc1ccc2c(c1)CCc1ccccc1-2 | 108% | 93.5% | 110% | 83.3% | 106% | 97.4% | 106% | 109% | 121% | – | 111% | 92.6% | 92.1% | 89.9% | 99.2% | 98.1% | 88.1% | 96.3% | – | –
